Compound activity: PubChem, National Center for Advancing Translational Sciences (NCATS)
TDP1 cell noCPT: qHTS for Inhibitors of human tyrosyl-DNA phosphodiesterase 1 (TDP1): qHTS in cells in absence of CPT; DT40 Tdp1-/- hTDP1 cells, no CPT, ATP luminescence, 48 h; Potency, µM (doses to about 46.2 µM), hits mostly inhibitors; actives 15% (n = 420,000); AID 686978, 2013; note: nearly all actives have a fitted effect of over 55% in size
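Compound effects on proliferation are scored in DT40 Tdp1-/-;hTDP1 cells in the absence of CPT. ATP levels (CellTiter-Glo luminescence) are recorded after a ≥48 hr, 37 °C incubation.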
TDP1 cell CPT: growth inhibition of DT40 Tdp1-/-;hTDP1 cells with camptothecin (screen for TDP1 inhibitors) | actives 12% (n = 420,000) | Potency, µM (top dose mostly 46.2 µM), usual class: inhibitors | chicken DT40 Tdp1-/-;hTDP1 cells + 20 nM CPT, ATP luminescence, 48 h | AID 686979; note: nearly all actives have a fitted effect of over 55% in size
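Chicken DT40 Tdp1-/- cells complemented with human TDP1, 400 cells/well, exposed to compounds plus 20 nM camptothecin for at least 48 h at 37 C; viability read as ATP content by CellTiter-Glo luminescence.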
HT1080-NT tox: kills 2HG-producing HT-1080-NT fibrosarcoma cells. HT-1080-NT fibrosarcoma viability, CellTiter-Glo ATP luminescence, 48 h. Potency, µM (series often up to 46.1 µM), actives largely listed as cytotoxic. actives 1.6% (n = 360,000). AID 686970;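 note: NT is the 2HG producing partner of a matched IDH1 knockdown line; nearly all actives have a fitted effect of over 55% in size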
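Luminescent CellTiter-Glo readout after 48 hours of compound exposure at 37 degrees C defined viability of HT-1080-NT cells. Activity was normalized to DMSO wells and cell-free media wells; concentration-response curves were fitted and assigned curve classes.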
IL-1B inflam inh: inhibitors of inflammasome signaling (IL-1 beta secretion); THP-1 LPS/ATP IL-1B secretion, AlphaLISA, 16 h; stronger effect = lower value; activity change, % at 57.5 µM; actives 4.7% (n = 360,000); AID 743279; in the data active = activity change below about -50%; inconclusive = mostly about -30% to -49%
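Secreted IL-1B measured by AlphaLISA bead assay after 16 h compound exposure of THP-1 cells; compounds (final up to 57.5 uM) added 1 h before LPS (250 ng/mL) and ATP (1.25 mM) stimulation; lower signal means less secretion.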
HT1080 IDH1KD tx: HT-1080 IDH1 knockdown cell toxicity (counter line). Potency, µM (doses to about 46.1 µM), most hits filed as cytotoxic. actives 2% (n = 360,000). HT-1080 IDH1 knockdown viability, ATP luminescence, 48 h. AID 686971
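Luminescent ATP read-out (CellTiter-Glo, 10 min at room temperature) after 48 h compound exposure at 37 °C gave viability of IDH1-knockdown HT-1080 cells. Activity was normalised to DMSO and cell-free wells, then fitted as concentration-response curves.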
Numbers stand for hits; n = inactive; u = inconclusive; x = not tested or not shown; ! = not active in a repeat; [ ] = dose if it differs, or a comment. Only some compounds are listed: those with a hit (about 19% of all), similar ones and a draw of the others. Unless noted, calls come from the whole dose curve; as a rule, active = well fitted curve in the direction sought with a large enough effect; inconclusive = small, poorly fitted or top-dose-only effect, or another doubt; inactive = no such curve, though single readings can be large; an effect the other way counts as inactive or inconclusive.

SMILES	TDP1 cell noCPT	TDP1 cell CPT	HT1080-NT tox	IL-1B inflam inh	HT1080 IDH1KD tx
CCn1c2ccccc2c2cc(/C=N/NC(=O)c3ccncc3)ccc21	u	u	n	n	u
COc1ccc(OCC(O)CN(CCO)CC(O)Cn2ccc3ccccc32)cc1 (stereo unspecified)	u	n	n	n	n
COc1ccc(NC(=O)c2ccc3c(c2)n(C)c(=O)n3C)cc1	n	n	n	-56	n
COc1ccc(-n2ncc3c2CC(C)(C)CC3NC(=O)C2=CC(=O)CC(C)(C)O2)cc1 (stereo unspecified)	n	u	n	n	n
Cc1ccc(CNC(=O)C(=O)NCCC2CCCCN2S(=O)(=O)c2ccc(C)cc2)cc1 (stereo unspecified)	u	23.1µM	n	n	n
Cc1cc(-c2ccccc2)n2ncc(-c3ccccc3)c2n1	n	n	n	n	n
C=CCN1C(=O)C(CC(=O)Nc2ccccc2)S/C1=N/c1nccs1 (stereo unspecified)	n	n	n	n	n
COc1ccc(-c2csc(NC(=O)c3ccccc3NS(=O)(=O)c3ccc(F)c(F)c3)n2)cc1	2.6µM	2.3µM	u	-68	1.6µM
CCc1ccccc1NC(=O)COC(=O)c1c(C)nsc1NC	2.91µM	7.31µM	4.11µM	n	n
CSC(=S)NCc1cccnc1	3.3µM	2.9µM	u	-63	u
Cc1oc2ncnc(N3CCCCC3)c2c1C(=O)N1CCN(c2cccc(C(F)(F)F)c2)CC1	13µM	16µM	x	x	x
O=C(CN1CCN(S(=O)(=O)c2ccc(Br)cc2)CC1)Nc1ccc2c(c1)OCCO2	n	n	n	n	n
CN(Cc1ccccc1)C(=O)c1ccc(NC(=O)Cc2cccc(NC(=O)C3CCCN(C(=O)C4CCC4)C3)c2)cc1 (stereo unspecified)	n	u	n	n	n
O=C(Cn1nnc(-c2ccccc2)n1)N/N=C/c1cc([N+](=O)[O-])ccc1O	4.1µM	5.8µM	n	n	n
CC(C)(C)c1cccc(C2(O)C(=O)c3ccccc3C2=O)c1O	9.2µM	u	n	n	u
Cn1c(=O)c2c(nc(N3CCOCC3)n2Cc2c(F)cccc2Cl)n(C)c1=O	23µM	21µM	n	n	n
CCOC(=O)CSC1=NC(=O)CS1	u	10µM	n	n	n
Cc1ccc(SCCN2CCN(CC(C)C)CCC2=O)cc1	u	u	n	n	n
O=C(NC1CCCCC1)c1nn2c(C(F)(F)F)cc(-c3ccco3)nc2c1Br	n	n	n	n	n
O=C(CCc1nc2ccccc2c(=O)[nH]1)Nc1cc(Cl)ccc1N1CCCC1	n	n	n	n	n
COc1ccc(CCNC(=O)C(=O)NCC2OCCN2S(=O)(=O)c2ccc(Cl)cc2)cc1OC (stereo unspecified)	18.4µM	u	n	n	n
Cc1cccc(NC(=O)c2oc3ccc(S(=O)(=O)N4CCOCC4)cc3c2C)c1C	23µM	u	n[9.24 µM]	n	u
Cc1cccc(C#Cc2ccccc2)n1	30µM!	u	n	n	n
O=C(Nc1cc(Oc2ccc(Cl)cc2)cc([N+](=O)[O-])c1)c1ccco1	16µM	u	u	n	u
CC1=C/C(=C/N(C)c2ccccc2)C(=O)S1	26µM	21µM	n	n	n
SMILES	TDP1 cell noCPT	TDP1 cell CPT	HT1080-NT tox	IL-1B inflam inh	HT1080 IDH1KD tx
COc1ccc(S(=O)(=O)N2CCOC2CNC(=O)C(=O)NCCc2ccc(OC)c(OC)c2)cc1 (stereo unspecified)	u	16.4µM	n	n	n
CC1CCN(C(c2cc3cc4c(cc3[nH]c2=O)OCO4)c2nnnn2CC2CCCO2)CC1 (stereo unspecified)	n	u	n	n	n
O=C(Nc1ccc2nn(-c3ccccc3)nc2c1)c1cc2ccccc2o1	14.6µM	u	x	x	x
CC1=C(C(=O)N2CCOCC2)CC(CC(=O)NCc2ccco2)C(=O)N1Cc1ccc(C(C)(C)C)cc1 (stereo unspecified)	21µM	29µM	n	n	n
CC1OC(COCc2ccccc2)Cc2[nH][nH]c(=O)c21 (stereo unspecified)	n	n	n	n	n
COC(=O)c1ccccc1NS(C)(=O)=O	n	n	n	n	n
CC(=O)Nc1sc2c(c1C(c1cccc(Cl)c1)N1CCN(CCO)CC1)CCCC2 (stereo unspecified)	26µM	16µM	n	n	n
Clc1ccc(-c2noc(CSc3nnc(Cc4cccs4)n3-c3ccccc3)n2)cc1	u	u	n	n	n
COc1cccc(C(NC(C)=O)c2nc(-c3cccnc3)cs2)c1 (stereo unspecified)	n	n	n	n	n
COc1cc2cc(C(=O)N3CCOCC3)cc(-c3ccc(C)cc3)c2cc1OC	n	n	u	u	u
COc1cccc(-c2cc(C(=O)N3CCN(c4ncccn4)CC3)c3ccccc3n2)c1	23.1µM	u	n	u	n
CCC(C)(C)NC(=O)CCn1c(-c2ccccc2)cc(C(C)=O)c1C	u	n	n	n	n
Cc1cccc(NC(=S)N/N=C/c2cccc([N+](=O)[O-])c2)c1	u	u	n	n	n
COc1ccc(CONS(=O)(=O)c2ccc(NC(C)=O)cc2)cc1Cl	u	21µM	n	n	n
Nc1nc(SCC(=O)Nc2ccc3c(c2)OCO3)n[nH]1	n	n	n	n	n
CC(C)Oc1ccc(CN2CCC2(C)C(=O)NCc2cccc3ccccc23)cc1 (stereo unspecified)	14.6µM	11.6µM	18.4µM	n	u
COc1ccc(CC(=O)Nc2cccc(S(=O)(=O)N3CCOCC3)c2)cc1OC	u	u	n	n	n
C=CCn1c(=O)[nH]c2cc(C(=O)N3CCN(c4cccc(Cl)c4)CC3)ccc2c1=O	7.31µM	9.2µM	n	n	n
COc1cc(Nc2ncnc(N)n2)cc(OC)c1	n	n	n	n	n
Cc1ccc(NC(=O)c2c(C)oc3ccc(O)c(CN4CCCCC4)c23)c(C)c1	16µM	12µM	x	x	x
Cc1ccc2cc(CCNC(=O)c3ccc(C)c([N+](=O)[O-])c3)c(=O)[nH]c2c1	u	21µM	n	n	n
CCCCN(CC(O)COc1cccc(C)c1)CC(O)COc1cccc(C)c1 (stereo unspecified)	23.1µM	u	20.6µM	-99.6	18.4µM
COC(=O)CNC(=O)c1cc(-c2ccncc2)nc2ccc(C)cc12	n	n	n	u	n
Cc1cccc(NS(=O)(=O)c2c(C)noc2C)c1	n	n	n	n	n
O=C(CCN1C(=O)/C(=C\c2ccccc2)SC1=S)N1CCCCC1	10µM	9.2µM	n	-100	u
